Measured values taken from PubChem BioAssay AID720613 (Broad Institute, 2013).
Records with an inconclusive call do not appear. Activity calls are given as the source filed them.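 The calls were made as follows: active = falling viability signal at all three exposure times, each curve midpoint within twice the top tested dose; inconclusive = exposure times disagree or curves are weak or poorly fitted; inactive = all exposure times inactive, including rising signal.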

Test: SNB-75 astrocytoma cell viability, late-stage follow-up, mechanism study for HRAS target identification, Alamar Blue fluorescence, 8-48 h, dry powder (AID 720613)
Conditions: SNB-75 viability, 24 h; series mostly up to 35 µM

Row | SMILES | outcome
1 | CCC(=O)N(c1ccc(OC)c(Cl)c1)C(C(=O)NCCc1ccccc1)c1cccs1 (configuration not stated) | inactive
2 | Cc1onc(C(=O)N2CCN(C(c3ccncc3)c3ccncc3)CC2)c1[N+](=O)[O-] | inactive
